The values below come from PubChem BioAssay AID602270 (The Scripps Research Institute Molecular Screening Center, 2012).

Some of the results follow. A number with no mark means an inactive call. Active and inactive are the calls of the source. Cut-off read from the data, not from the text of the source: active = activation above about 4%; inactive = the rest.

This test concerns Methionine sulfoxide reductase A (Bos taurus). Put plainly: bovine MsrA activators, retest, confirmation, biochemical, absorbance, HTS (AID 602270).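 Note: enzyme coupled to thioredoxin and thioredoxin reductase with NADPH; 0% = vehicle wells and 100% = reference activator wells.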 The note with it: purified bovine MsrA, absorbance read-out; at 10.6 µM; active compounds read high.
As for `CC(=O)N(O)CCCCCNC(=O)CCC(=O)N(O)CCCCCNC(=O)CCC(=O)N(O)CCCCCNC(=O)CCC(=O)O`, the activation was -3.63%. Next, `COc1ccc([C@H]2CC(=O)C=C(/C=C/c3ccccc3)C2)cc1`: -2.68%; `CSCCC1NC(=O)N(CC(=O)Nc2cccc(S(=O)(=O)N3CCCCCC3)c2)C1=O` (centres undefined): -0.9%.

`O=C(CCN1CCN(c2ccccc2)CC1)NNC(=S)Nc1ccccc1`: the activation was -0.61%. On to `O=C(O)C1CCCCC1C(=O)Nc1ccc(Cl)cc1` (centres undefined), for which the activation is -0.71%.

`COc1cc(NC(=O)COC(=O)c2ccc([N+](=O)[O-])s2)cc(OC)c1OC`: the activation was 4.75% (active). As for `O=C1C(Sc2cccc(F)c2)=C[C@@]2(O)CC[C@@H](O)[C@]1(Sc1cccc(F)c1)[C@H]2O`, the activation was -4.14%. Take `O=C(O)Cc1ccc(NC(=O)C2CCCCC2C(=O)O)cc1` (centres undefined): the activation was -1.24%. As for `COc1ccc(C(=O)COC(=O)c2ccc([N+](=O)[O-])s2)cc1OC`, the figure is 2.35%; as for `CCc1ccc(NC(=O)CSc2nnc(-c3cnccn3)n2Cc2ccco2)cc1`, -1.98%.

Consider `O=C(NC1=CC(=O)c2ccccc2C1=O)c1ccccc1`, for which the activation was 14.4% (active). Next, `COC(=O)CN1C(=O)C(O)=C(C(C)=O)C1c1ccc([N+](=O)[O-])cc1` (centres undefined): -2.94%; `COc1cccc(CNCCc2c[nH]c3ccccc23)c1OCc1ccccc1F`: -2.23%; `CC(=O)NC(Cc1c[nH]c2ccccc12)C(=O)O` (centres undefined): -0.4%. Consider `COc1ccc(C(CNC(=O)c2cc3c(s2)CCCC3)N2CCOCC2)cc1` (centres undefined), for which the activation is 0.61%. As for `COc1ccc2nc(N3CCCC(O)C3)c(C#N)cc2c1` (centres undefined), the activation is -2.45%.

As to `CCN(CC(=O)Nc1ccccc1OC)C(=O)CC1CC2CCC1C2` (centres undefined), the activation was 0.76%. `Cn1nnnc1SCC(=O)N1CCN(Cc2ccccc2)CC1`: the activation is -1.94%.

With `COc1ccc(Cl)cc1NS(=O)(=O)c1cccc(C(=O)NCC2CCCO2)c1` (centres undefined), the activation was 2.13%. Regarding `Cc1ccc(COC(=O)CN2C(=O)NC3(CCCC3)C2=O)cc1`, the activation was -1.66%. Take `O=C(OCC(=O)N1CCN(c2ccccc2)CC1)c1ccc([N+](=O)[O-])s1`: the activation is 3.98% (active). Consider `O=C(O)c1ccccc1-c1ccccc1C(=O)Nc1cccc2ccccc12`, for which the activation is -1.68%. With `NC1=CC(=O)C(=O)c2cccnc21`, the activation is 5.78% (active). For the compound `CCOc1ccc2[nH]c(=S)sc2c1`, the activation is 1.68%.
